Measured potencies and affinities stand elsewhere. Active and inactive are the calls of the source.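 Rule for the calls, unless noted: active = primary screen activator hit with a dose response curve and TRPC4 channel activation at any tested dose; inactive = no activation, no dose response, or not a primary hit.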
The compounds below were run against Short transient receptor potential channel 4 (Mus musculus) (UniProt Q9QUQ5) (assay: calcium entry via TRPC4 opening agents – cell-based, HEK293 TRPC4/mu-opioid, Fluo-4 calcium, dose response (AID 434937)). Conditions: HEK293 TRPC4 cells, Fluo-4 calcium fluorescence ratio; series mostly up to 20 µM.
Chain of Short transient receptor potential channel 4 (Mus musculus) (Q9QUQ5 whole entry, looked up): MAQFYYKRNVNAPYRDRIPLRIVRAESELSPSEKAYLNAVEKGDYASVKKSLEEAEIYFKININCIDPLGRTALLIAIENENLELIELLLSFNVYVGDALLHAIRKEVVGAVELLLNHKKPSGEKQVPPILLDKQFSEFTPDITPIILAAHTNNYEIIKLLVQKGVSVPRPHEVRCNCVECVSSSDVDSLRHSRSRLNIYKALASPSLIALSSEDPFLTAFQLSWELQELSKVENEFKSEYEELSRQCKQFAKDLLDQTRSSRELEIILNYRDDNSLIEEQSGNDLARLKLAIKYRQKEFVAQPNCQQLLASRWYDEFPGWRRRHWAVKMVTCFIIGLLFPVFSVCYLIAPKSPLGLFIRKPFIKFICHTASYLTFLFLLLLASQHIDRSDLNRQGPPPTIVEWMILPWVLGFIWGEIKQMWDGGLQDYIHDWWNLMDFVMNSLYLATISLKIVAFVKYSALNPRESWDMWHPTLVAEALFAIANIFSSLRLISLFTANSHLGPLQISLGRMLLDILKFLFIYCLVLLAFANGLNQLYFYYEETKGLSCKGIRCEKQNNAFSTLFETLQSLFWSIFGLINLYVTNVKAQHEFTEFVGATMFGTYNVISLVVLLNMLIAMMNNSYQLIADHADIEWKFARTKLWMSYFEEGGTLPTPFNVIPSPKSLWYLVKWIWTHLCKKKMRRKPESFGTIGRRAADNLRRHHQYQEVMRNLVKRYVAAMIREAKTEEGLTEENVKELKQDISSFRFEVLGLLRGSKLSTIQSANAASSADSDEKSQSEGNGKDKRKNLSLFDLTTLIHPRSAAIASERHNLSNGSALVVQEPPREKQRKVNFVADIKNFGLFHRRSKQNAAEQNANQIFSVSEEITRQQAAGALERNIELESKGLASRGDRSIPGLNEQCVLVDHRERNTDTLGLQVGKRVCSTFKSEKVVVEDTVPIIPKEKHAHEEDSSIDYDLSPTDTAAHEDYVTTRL

outcome, inactive:
CCCc1nc2oc3c(NCCCN(C)C)ncnc3c2c2c1CCCC2
O=C(/C=C/c1ccc(Cl)cc1)N(Cc1ccccc1)C1CCS(=O)(=O)C1 (stereo not drawn)
COc1ccc(NS(=O)(=O)c2ccc3ccccc3c2)c2ncccc12
CN(C)S(=O)(=O)N1CCC(CCCC2CCN(S(=O)(=O)N(C)C)CC2)CC1
COc1cc(C2(c3ccc(O)c(OC)c3)C(=O)Nc3c(C)cc(Br)cc32)ccc1O
COC(=O)C(CC(=O)Nc1cc(C)ccc1C)Nc1ccccc1OC (stereo not drawn)
CC(C)CCc1noc(CN2CCN(c3ccc(Cl)cn3)CC2)n1
Cc1cc(OCCN2CCCC2)ccc1[N+](=O)[O-]
CSc1ccc(S(=O)(=O)NCC(=O)OCC(=O)N(C)Cc2ccccc2)cc1[N+](=O)[O-]
O=C(COC(=O)c1ccccc1C(=O)N1CCN(c2ccccc2)CC1)Nc1ccc(F)cc1
CCCCCCCCCC[n+]1cccc2c3ccccc3ccc21
Cc1nn(-c2cc(C(F)(F)F)ccc2Cl)c2nc(C(Cl)(Cl)Cl)[nH]c(=O)c12
Cc1cc2oc(C(=O)N(Cc3cccs3)C3CCS(=O)(=O)C3)cc(=O)c2cc1Cl (stereo not drawn)
CN(C)CCCN(C(=O)CCc1ccccc1)c1nc2ccc(F)cc2s1
Cc1ccc(C(=O)O)cc1N=Cc1cc(Br)cc(Br)c1O
N=c1c2c3c(sc2ncn1Cc1ccccc1)CCCC3
Cn1c2ccccc2c(=O)c2c(=O)n(-c3ccccc3)c(-c3ccc(C(C)(C)C)cc3)nc21
CCCNc1nc2ccccc2n2c(C)nnc12
CC(C)NS(=O)(=O)c1ccc(NC(=O)C(C)Oc2ccc(C(=O)c3ccccc3)cc2)cc1 (stereo not drawn)
O=C1C=CC(=O)N1CCNc1ncc(C(F)(F)F)cc1Cl
CCN1CCN(c2ccc(S(=O)(=O)N3CCCCC3)cc2NC(=O)c2cccc(F)c2)CC1
CCn1c2ccc(F)cc2c2nnc(NN)nc21
CCCN1Cc2cccc(C(=O)N3CCN(c4cc(Cl)ccc4C)CC3)c2C1=O
Cc1ccc2c(c1)C1CN(C)CCC1N2C(=S)NC(=O)c1ccc(Br)cc1 (stereo not drawn)
CCCCN(CC)CCCNC(=O)c1cc2cc3ccc(C)cc3nc2o1
COc1cc(NC(=O)CSc2ncnc3sc4c(c23)CCC(C)C4)c(C(=O)O)cc1OC (stereo not drawn)
CN(CCCNC(=O)CCCOc1cc(=O)n(C)c2ccccc12)Cc1ccccc1
O=S(=O)(NCC1NCCc2ccccc21)c1ccccc1 (stereo not drawn)
Cc1cc(C)c2c(=O)n(CC(=O)Nc3cccc(Cl)c3C)sc2n1
O=C(Nc1ccnn1C1CCN(Cc2cc3ccccc3[nH]2)CC1)C1CCOC1 (stereo not drawn)
CC(Oc1ccc(Cl)cc1Cl)C(=O)N(C)c1ccccc1 (stereo not drawn)
O=C(C1=C[C@H](c2ccc(C(F)(F)F)cc2)C[C@H](OCCCCO)O1)N1CCOCC1
O=C(O)CCCN1C(=O)/C(=C\c2ccc(-c3nc4ccccc4s3)o2)SC1=S
O=c1c2ccccc2nc(COc2ccccc2)n1/N=C/c1cc([N+](=O)[O-])ccc1O
O=C(CCN1CCN(Cc2ccccc2)CC1)Nc1cccc(Br)c1
O=C(NC1CCCC1)c1cc2ccccc2o1
Cc1cc(/C=N/NC(=O)c2cccc([N+](=O)[O-])c2)c(C)n1-c1ccc(Cl)cc1Cl
CCN(CC)c1ncnc2sc3c(c12)CCC3
CC(=O)c1nn(-c2cccc(Br)c2)cc1C(=O)c1cccc2ccccc12

What follows are compounds tested against Short transient receptor potential channel 4 (Mus musculus) (UniProt Q9QUQ5) (assay: potentiation of DAMGO-evoked TRPC4 calcium signal – cell-based, HEK293 TRPC4/mu-opioid, Fluo-4 calcium, EC20 DAMGO, dose response (AID 434941;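 active = earlier screen potentiator hit that boosts the TRPC4 ion channel at some dose, with a dose response; inactive = no potentiation, no dose response, or not a prior hit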;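 note: calcium entry triggered by an EC20 dose of DAMGO at the co-expressed mu-opioid receptor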)). Conditions: HEK293 TRPC4/mu-opioid cells, Fluo-4 calcium fluorescence; series mostly up to 20 µM.

outcome, inactive:
CCCc1nc2oc3c(NCCCN(C)C)ncnc3c2c2c1CCCC2
O=C(/C=C/c1ccc(Cl)cc1)N(Cc1ccccc1)C1CCS(=O)(=O)C1 (stereo not drawn)
COc1ccc(NS(=O)(=O)c2ccc3ccccc3c2)c2ncccc12
CN(C)S(=O)(=O)N1CCC(CCCC2CCN(S(=O)(=O)N(C)C)CC2)CC1
COc1cc(C2(c3ccc(O)c(OC)c3)C(=O)Nc3c(C)cc(Br)cc32)ccc1O
COC(=O)C(CC(=O)Nc1cc(C)ccc1C)Nc1ccccc1OC (stereo not drawn)
CC(C)CCc1noc(CN2CCN(c3ccc(Cl)cn3)CC2)n1
Cc1cc(OCCN2CCCC2)ccc1[N+](=O)[O-]
CSc1ccc(S(=O)(=O)NCC(=O)OCC(=O)N(C)Cc2ccccc2)cc1[N+](=O)[O-]
O=C(COC(=O)c1ccccc1C(=O)N1CCN(c2ccccc2)CC1)Nc1ccc(F)cc1
CCCCCCCCCC[n+]1cccc2c3ccccc3ccc21
Cc1nn(-c2cc(C(F)(F)F)ccc2Cl)c2nc(C(Cl)(Cl)Cl)[nH]c(=O)c12
Cc1cc2oc(C(=O)N(Cc3cccs3)C3CCS(=O)(=O)C3)cc(=O)c2cc1Cl (stereo not drawn)
CN(C)CCCN(C(=O)CCc1ccccc1)c1nc2ccc(F)cc2s1
Cc1ccc(C(=O)O)cc1N=Cc1cc(Br)cc(Br)c1O
N=c1c2c3c(sc2ncn1Cc1ccccc1)CCCC3
Cn1c2ccccc2c(=O)c2c(=O)n(-c3ccccc3)c(-c3ccc(C(C)(C)C)cc3)nc21
CCCNc1nc2ccccc2n2c(C)nnc12
CC(C)NS(=O)(=O)c1ccc(NC(=O)C(C)Oc2ccc(C(=O)c3ccccc3)cc2)cc1 (stereo not drawn)
O=C1C=CC(=O)N1CCNc1ncc(C(F)(F)F)cc1Cl
CCN1CCN(c2ccc(S(=O)(=O)N3CCCCC3)cc2NC(=O)c2cccc(F)c2)CC1
CCn1c2ccc(F)cc2c2nnc(NN)nc21
CCCN1Cc2cccc(C(=O)N3CCN(c4cc(Cl)ccc4C)CC3)c2C1=O
Cc1ccc2c(c1)C1CN(C)CCC1N2C(=S)NC(=O)c1ccc(Br)cc1 (stereo not drawn)
CCCCN(CC)CCCNC(=O)c1cc2cc3ccc(C)cc3nc2o1
COc1cc(NC(=O)CSc2ncnc3sc4c(c23)CCC(C)C4)c(C(=O)O)cc1OC (stereo not drawn)
CN(CCCNC(=O)CCCOc1cc(=O)n(C)c2ccccc12)Cc1ccccc1
O=S(=O)(NCC1NCCc2ccccc21)c1ccccc1 (stereo not drawn)
Cc1cc(C)c2c(=O)n(CC(=O)Nc3cccc(Cl)c3C)sc2n1
O=C(Nc1ccnn1C1CCN(Cc2cc3ccccc3[nH]2)CC1)C1CCOC1 (stereo not drawn)
CC(Oc1ccc(Cl)cc1Cl)C(=O)N(C)c1ccccc1 (stereo not drawn)
O=C(C1=C[C@H](c2ccc(C(F)(F)F)cc2)C[C@H](OCCCCO)O1)N1CCOCC1
O=C(O)CCCN1C(=O)/C(=C\c2ccc(-c3nc4ccccc4s3)o2)SC1=S
O=c1c2ccccc2nc(COc2ccccc2)n1/N=C/c1cc([N+](=O)[O-])ccc1O
O=C(CCN1CCN(Cc2ccccc2)CC1)Nc1cccc(Br)c1
O=C(NC1CCCC1)c1cc2ccccc2o1
Cc1cc(/C=N/NC(=O)c2cccc([N+](=O)[O-])c2)c(C)n1-c1ccc(Cl)cc1Cl
CCN(CC)c1ncnc2sc3c(c12)CCC3
CC(=O)c1nn(-c2cccc(Br)c2)cc1C(=O)c1cccc2ccccc12
